mcGAS lum: blocks mouse cGAS activity; recombinant cGAS, Kinase-Glo ATP depletion luminescence; Q8C6L5; 160,000 tested, 0.15% active; inhibition, % at 12.5 µM;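 also: 0% = negative control wells and 100% = reference inhibitor with no enzyme activity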
Target sequence (Q8C6L5 whole entry, looked up): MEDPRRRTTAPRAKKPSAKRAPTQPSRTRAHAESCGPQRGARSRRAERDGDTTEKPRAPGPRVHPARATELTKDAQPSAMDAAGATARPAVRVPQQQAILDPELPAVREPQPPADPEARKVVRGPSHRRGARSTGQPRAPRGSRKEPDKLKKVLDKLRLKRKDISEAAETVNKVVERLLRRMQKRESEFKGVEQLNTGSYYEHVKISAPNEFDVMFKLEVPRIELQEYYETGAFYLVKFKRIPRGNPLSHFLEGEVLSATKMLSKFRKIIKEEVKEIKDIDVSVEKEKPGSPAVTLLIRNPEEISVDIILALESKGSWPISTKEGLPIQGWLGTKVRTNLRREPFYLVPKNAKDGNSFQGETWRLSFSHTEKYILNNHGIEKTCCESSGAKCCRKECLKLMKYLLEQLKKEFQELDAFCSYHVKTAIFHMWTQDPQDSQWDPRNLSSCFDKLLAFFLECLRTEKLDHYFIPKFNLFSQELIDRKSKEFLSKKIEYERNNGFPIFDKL
hcGAS lum: human cGAS inhibition; inhibition, % at 12.5 µM; 290,000 tested, 0.081% active; recombinant h-cGAS, ATP depletion, Kinase-Glo luminescence;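 also: 0% = vehicle reaction and 100% = reaction without DNA for no activity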
NPYLR7 ag: mosquito NPYLR7 agonism; HEK293T NPYLR7/Galpha15, GCaMP6s calcium fluorescence; activation, % at 10 µM; 270,000 tested, 0.15% active; in the data active = activation above about 40%;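 also: 0% = vehicle and 100% = reference agonist at the receptor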
The depositor's hits bear a star; x = no result given; ! = repeats disagree. This is a sample that favours compounds with a hit; in the whole collection about 0.28% have one here. Rule as the data show it, unless noted: active = inhibition above about 40%; inactive = the rest.

SMILES | mcGAS lum | hcGAS lum | NPYLR7 ag
COc1ccc(S(=O)(=O)Oc2cccc(CN(C(=O)Nc3ccccc3OC)C3CC3)c2)cc1 | 41.5* | -2.4 | -4.1
N#CC1C(=N)SC(=N)C(C#N)C1c1ccc(F)cc1F (stereo not drawn) | 23.8 | 18.5 | 0.4
Cc1nc2ncnn2c(N2CCN(C(=O)c3ccno3)CC2)c1Cc1ccccc1 | -6.5 | -4.9 | x
COc1cc(C=CC(=O)c2ccc(F)cc2)ccc1OC(F)F | x | 1.4 | -9.5
O=C(OCc1cc2c(cc1Br)OCO2)c1cccc(O)c1 | x | -13.6 | 0.3
CC1=NN(Cc2ccccc2)c2nc3c(c(=O)n(Cc4ccccc4)c(=O)n3C)n2C1 | x | 0.8 | 10.9
Cc1ccc(N=Cc2nc(-c3ccccc3Br)oc2O)cc1 | x | -5.1 | -2.6
O=C(NCCCO)c1c(O)c2ccccc2[nH]c1=O | x | -1.6 | -2.0
N=C(N)c1ccc(OCCCCCOc2ccc(C(=N)N)cc2)cc1 | x | 4.2 | 66.4*!
Cc1ccccc1-n1nc(C)c(-c2ccccc2)c1NC(=O)CN(CC(C)C)S(=O)(=O)c1ccc([N+](=O)[O-])cc1 | -5.0 | -7.1 | -0.6
O=c1oc2cc(O)ccc2cc1-c1nc2ccccc2o1 | x | 5.0 | 216.4*
Cc1cccnc1CN(c1nc(CCN)nc2ccccc12)C(C)C | x | -0.6 | -6.9
C[C@@H](NC(=O)CN1Cc2ccc(N3CCOCC3)nc2C1=O)c1ccccc1 | -6.5 | -4.6 | 61.2*
Cc1ccc(C)c(Cn2c(CN3CCCC(C)C3)nc3c2c(=O)n(C)c(=O)n3C)c1 (stereo not drawn) | x | -4.0 | 2.2
O=C1/C(=C/N2CCC3(CC2)OCCO3)Oc2cc(O)ccc21 | -11.9 | -7.3 | -5.9
CS(=O)(=O)N=C1C=C(S(=O)(=O)c2ccccc2)C(=O)c2ccccc21 | x | 55.2* | 2.2
Cc1ccc2nc(Cn3cnc4c(Cl)cc(Cl)cc4c3=O)cc(=O)n2c1 | x | -3.8 | 60.6*
COc1cccc(CC2(C(=O)O)CCN(c3nc(C)ncc3C)CC2)c1 | -11.8 | -6.3 | 4.1
Cc1nc(SCC(=O)NC(=O)NCC(C)C)c2c(C)c(C)sc2n1 | x | -4.2 | 3.8
O=C1c2cccc3c(C#Cc4ccccc4)ccc(c23)C(=O)N1c1ccccc1 | x | -7.7 | 5.2
N#C/C(=C\c1ccc(O)c(O)c1)C(=O)c1ccc(O)c(O)c1 | 15.4 | 18.6 | 16.1
Cc1nc2ccccc2n1CCCN1C(=O)C2(CC(=O)N(CC3CC3)C2=O)c2cc(F)ccc21 (stereo not drawn) | -2.2 | -4.4 | 3.3
O=C(O)C1C2CC3C1C(=O)Oc1ccc(Br)cc1C1c4sc(=O)[nH]c4SC2C13 (stereo not drawn) | 41.4* | -0.9 | 12.6
COc1cccc(OC)c1OCc1nc(C(=O)NCc2ccccn2)cs1 | -6.3 | -4.6 | 24.4
O=C(C1CCCN(C2CCN(Cc3ccncc3)CC2)C1)N1CCCOCC1 (stereo not drawn) | -15.9 | -7.0 | 2.9
SMILES | mcGAS lum | hcGAS lum | NPYLR7 ag
CCn1cc(C(CC(=O)N2CCN(Cc3ccc4c(c3)OCO4)CC2)c2cc(OC)cc(OC)c2)c2ccccc21 (stereo not drawn) | 74.5* | -12.7 | x
Cc1ccc(S(=O)(=O)N2CCC(C(NC(=O)CC(C)C)C(=O)N3CCCCC3)CC2)cc1 (stereo not drawn) | -3.7 | -1.1 | -1.2
COc1nc(-c2ccc(C(F)(F)F)cc2)n(-c2ccc(NC(=O)c3ccc(-c4ccccc4)cc3)cc2)n1 | -5.5 | -8.1 | -0.7
Cc1ccc(-c2nc3ccc(C)cn3c2NC(C)(C)CC(C)(C)C)cc1 | -8.8 | -7.4 | -5.6
O=C(O)c1cc2c(ccc3ccccc32)oc1=O | 41.8* | 16.5 | -6.4
O=C(Nc1nnc(SCC2CC2)s1)C1CCCC1 | -3.5 | -4.5 | -5.1
COc1ccc(/C=C/c2ccc3ccccc3n2)c(OC)c1 | -9.6 | -10.8 | 2.0
COC1=C(OC)C(=O)c2ccccc2C1=O | 11.8 | -0.9 | -5.6
COC(=O)C1=C(C)N(C2CCCCC2)C(=O)C1(NC(=O)c1ccccc1OC)C(F)(F)F (stereo not drawn) | -3.6 | 2.4 | -8.9
CN(c1ccccc1)S(=O)(=O)c1cccc(NS(=O)(=O)c2cc(Cl)ccc2Cl)c1 | x | -0.6 | -9.7
COc1cc(Br)c(O)c(/C=N\n2c(C)n[nH]c2=S)c1 | x | 10.3 | 134.2*
FC(F)(F)c1ccc(-c2nc(CSc3cc(Cl)ccc3Cl)cs2)cc1 | -7.3 | -5.4 | 2.3
Cc1nc(=O)c(-c2ccccc2)c(C)n1-c1ccccc1 | x | -3.7 | -11.6
O=C(CN1CCOCC1)N1N=C(c2ccc(Br)cc2)CC1c1nc2ccccc2[nH]1 (stereo not drawn) | -4.9 | -5.3 | 8.9
Cc1nccn1CC(C)CNC(=O)N1CCC(C(C)C)CC1 (stereo not drawn) | 67.5* | -12.0 | 5.9
CCN(CC)CCCC(C)Nc1c2ccc(Cl)cc2nc2ccc(OC)cc12 (stereo not drawn) | 29.3 | 64.2*! | 66.7*
Cc1ccc2nc(SCc3cccc(F)c3)nc(=O)n2c1 | 0.4 | 0.6 | -0.4
COc1ccc(CCNC(=O)c2c(C)noc2-c2cccs2)cn1 | 67.8* | 1.2 | 4.4
N#Cc1cc(I)c(O)c([N+](=O)[O-])c1 | x | 67.1* | -7.1
CC1C(=O)c2cccc3c(=O)n(-c4ccccc4)c(O)c(c23)C1=O (stereo not drawn) | x | 4.4 | 82.9*
C=CCN(C(=O)c1cccc(OC)c1)c1nc2ccccc2s1 | x | -8.5 | 5.4
CC(C)(C)NC(=O)COc1ccc(CN2CC[C@H]3CC[C@@H](C2)N3)cc1 | -11.4 | -5.1 | 1.3
O=C(CCl)c1ccc(NC(=O)c2ccco2)cc1 | 78.1* | -5.6 | 10.5
CCCC1SCCN1C(=O)c1ccc2c(c1)[nH]c(=O)n2C (stereo not drawn) | x | -11.9 | -20.6
CC(C)Oc1ccc(C(O)=C2C(=O)C(=O)N(CCCN(C)C)C2c2ccncc2)cc1 (stereo not drawn) | -7.4 | -4.7 | 13.5
SMILES | mcGAS lum | hcGAS lum | NPYLR7 ag
COc1ccc(-n2ccnc2-c2nc(-c3cccs3)oc2C)cn1 | x | -9.5 | 57.4*
C=CCN1C[C@H]2COc3ccccc3[C@H]2N(C(=O)c2cccs2)CCC1=O | -0.2 | 7.8 | 0.8
Cc1ccc(CN(Cc2ccc(F)cc2)CC(O)Cc2ccccc2)c(C)c1 (stereo not drawn) | -5.0 | -3.9 | 30.0
Cc1nc(=O)c(-c2ccccc2)c(C)n1-c1ccccc1O | -5.5 | -3.4 | 80.2*
Nc1ccc2c3c(cccc13)C(=O)N(c1ccccc1)C2=O | x | -1.2 | 75.8*
COc1cc(/C=C2\SC(=S)N(C(C)C(=O)O)C2=O)ccc1O (stereo not drawn) | -0.6 | -9.9 | 81.8*
Cc1ccnc(SCc2cc(=O)c(OC(=O)Cc3cccc4ccccc34)co2)n1 | 59.9* | 5.6 | 13.8
Cc1c2ccccc2[nH]c2c1oc1cc(=O)ccc12 | x | -5.6 | 12.7
O=C(CSc1nnc(CNC(=O)c2cccs2)n1-c1ccccc1)Nc1nc2ccccc2s1 | x | -4.4 | -7.3
O=C1c2ccccc2C(=O)C1c1ccnc2ccccc12 | -1.5 | -3.7 | 102.6*
Cn1cc(C2CC2C(=O)OCCc2ccccc2)cn1 (stereo not drawn) | x | -7.2 | 2.6
CCOc1ccc(/C=N/NC(=O)c2cc3ccccc3oc2=O)cc1 | -4.0 | -4.5 | 3.7
O=c1oc2cc(O)ccc2cc1-c1nc2ccccc2s1 | -3.2 | -2.4 | 140.5*
CN(Cc1cc(-c2ccccc2)on1)C(=O)C1CC2(CCNCC2)CN1 (stereo not drawn) | -13.0 | -9.4 | 5.8
CSCCC(=O)N1CCCC(Nc2ccc(C(C)C)cc2)C1 (stereo not drawn) | -3.9 | -3.7 | -3.9

Bioassay records from PubChem BioAssay.
